# Measured values as given in paper PMC7862700, “An all-to-all approach to the identification of sequence-specific readers for epigenetic DNA modifications on cytosine”.
# What was measured:
# Assay in all cases: DAPPL (digital affinity profiling via proximity ligation, sequencing); 10 mM Tris-HCl pH 7.5, 50 mM NaCl, 1 mM DTT, 4% glycerol, room temperature, 30 min; GST-TFs on glutathione beads, 16-mer random dsDNA library, 0.1% formaldehyde crosslink after washing; high values mean tight binding
# FEV = target: T1, FEV (Homo sapiens, UniProt Q99581 1-238); details: protein: recombinant; tags: N-terminal GST; dsDNA, one strand shown
# T1 sequence: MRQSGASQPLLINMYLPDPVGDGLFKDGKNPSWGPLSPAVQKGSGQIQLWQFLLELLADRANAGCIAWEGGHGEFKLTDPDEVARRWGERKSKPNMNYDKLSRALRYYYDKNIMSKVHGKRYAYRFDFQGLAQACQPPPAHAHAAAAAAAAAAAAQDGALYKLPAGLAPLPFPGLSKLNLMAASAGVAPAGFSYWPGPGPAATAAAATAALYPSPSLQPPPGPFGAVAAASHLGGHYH
# Outline: (§1)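 Beads coated with glutathione captured GST-fused human transcription factors that had been expressed in yeast, and the factors were then given DNA barcodes and pooled with a tag-only sample. The pools were incubated with 200 nmole of a random double-stranded 16-mer DNA library in Tris/NaCl/DTT/glycerol buffer for 30 min at room temperature, washed, crosslinked with 0.1% formaldehyde and proximity-ligated with BsaI/T4 ligase at 37 °C for 1 h. PCR amplification and Illumina NextSeq500 sequencing came last. Binding signal is each hexamer's read frequency for a factor divided by its frequency for the tag-only sample.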
# ETV5 = ETV5 (Homo sapiens, UniProt P41161 1-510); details: protein: recombinant; tags: N-terminal GST; dsDNA, one strand shown
# Outline: as §1
# HSF1 = HSF1 (Homo sapiens, UniProt Q00613 1-529); details: protein: recombinant; tags: N-terminal GST; chain copies: 3; dsDNA, one strand shown
# Outline: as §1
# SPIC = target: T2, SPIC (Homo sapiens, UniProt Q8N5J4 1-248); details: protein: recombinant; tags: N-terminal GST; dsDNA, one strand shown
# T2 sequence: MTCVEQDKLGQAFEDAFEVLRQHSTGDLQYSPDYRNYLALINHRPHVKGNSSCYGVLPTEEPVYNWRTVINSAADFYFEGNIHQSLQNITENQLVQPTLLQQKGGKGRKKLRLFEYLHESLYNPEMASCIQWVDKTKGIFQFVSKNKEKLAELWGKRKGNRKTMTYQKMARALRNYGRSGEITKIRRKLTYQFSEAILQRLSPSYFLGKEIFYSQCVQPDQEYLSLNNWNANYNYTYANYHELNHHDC
# Outline: as §1
# ELF4 = ELF4 (Homo sapiens, UniProt Q99607 1-663); details: protein: recombinant; tags: N-terminal GST; dsDNA, one strand shown
# Outline: as §1
# ELK4 = target: T3, ELK4 (Homo sapiens, UniProt P28324-2 1-405); details: protein: recombinant; tags: N-terminal GST; dsDNA, one strand shown
# T3 sequence: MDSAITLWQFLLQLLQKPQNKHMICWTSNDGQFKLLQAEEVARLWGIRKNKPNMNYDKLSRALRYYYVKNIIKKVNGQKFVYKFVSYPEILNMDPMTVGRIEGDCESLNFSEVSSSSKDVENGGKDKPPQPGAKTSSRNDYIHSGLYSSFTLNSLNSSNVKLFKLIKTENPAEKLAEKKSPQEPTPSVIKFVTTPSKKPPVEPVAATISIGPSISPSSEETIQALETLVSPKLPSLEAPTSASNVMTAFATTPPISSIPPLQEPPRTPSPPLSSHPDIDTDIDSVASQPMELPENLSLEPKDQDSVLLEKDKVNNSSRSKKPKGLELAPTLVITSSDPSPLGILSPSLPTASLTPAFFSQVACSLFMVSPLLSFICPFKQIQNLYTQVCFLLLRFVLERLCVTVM
# Outline: as §1
# ETV2 = target: T4, ETV2 (Homo sapiens, UniProt O00321 1-342); details: protein: recombinant; tags: N-terminal GST; dsDNA, one strand shown
# T4 sequence: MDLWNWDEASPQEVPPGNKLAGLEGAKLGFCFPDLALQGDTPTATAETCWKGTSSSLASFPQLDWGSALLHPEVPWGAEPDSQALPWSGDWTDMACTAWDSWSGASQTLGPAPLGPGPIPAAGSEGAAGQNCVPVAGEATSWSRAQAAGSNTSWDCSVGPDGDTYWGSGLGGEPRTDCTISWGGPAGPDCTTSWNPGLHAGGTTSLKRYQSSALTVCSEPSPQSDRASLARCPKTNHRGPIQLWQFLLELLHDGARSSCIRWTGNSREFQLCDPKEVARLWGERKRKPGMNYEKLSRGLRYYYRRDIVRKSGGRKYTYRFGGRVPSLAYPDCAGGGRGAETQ
# Outline: as §1
# ELF3 = target: T5, ELF3 (Homo sapiens, UniProt P78545 1-371); details: protein: recombinant; tags: N-terminal GST; dsDNA, one strand shown
# T5 sequence: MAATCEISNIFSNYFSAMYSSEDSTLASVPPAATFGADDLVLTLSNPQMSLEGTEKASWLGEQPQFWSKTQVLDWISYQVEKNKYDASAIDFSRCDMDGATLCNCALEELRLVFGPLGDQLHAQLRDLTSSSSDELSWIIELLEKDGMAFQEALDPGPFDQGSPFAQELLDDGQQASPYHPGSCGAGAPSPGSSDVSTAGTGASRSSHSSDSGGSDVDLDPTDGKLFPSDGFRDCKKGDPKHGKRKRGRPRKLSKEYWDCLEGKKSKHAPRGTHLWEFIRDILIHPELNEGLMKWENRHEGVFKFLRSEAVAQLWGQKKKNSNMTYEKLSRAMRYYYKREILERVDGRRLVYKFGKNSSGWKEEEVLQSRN
# Outline: as §1
# CRX = CRX (Homo sapiens, UniProt O43186 1-299); details: protein: recombinant; tags: N-terminal GST; dsDNA, one strand shown
# Outline: as §1
# ETV1 = ETV1 (Homo sapiens, UniProt P50549 1-477); details: protein: recombinant; tags: N-terminal GST; dsDNA, one strand shown
# Outline: as §1
# ERF = target: T6, ERF (Homo sapiens, UniProt P50548 1-548); details: protein: recombinant; tags: N-terminal GST; dsDNA, one strand shown
# T6 sequence: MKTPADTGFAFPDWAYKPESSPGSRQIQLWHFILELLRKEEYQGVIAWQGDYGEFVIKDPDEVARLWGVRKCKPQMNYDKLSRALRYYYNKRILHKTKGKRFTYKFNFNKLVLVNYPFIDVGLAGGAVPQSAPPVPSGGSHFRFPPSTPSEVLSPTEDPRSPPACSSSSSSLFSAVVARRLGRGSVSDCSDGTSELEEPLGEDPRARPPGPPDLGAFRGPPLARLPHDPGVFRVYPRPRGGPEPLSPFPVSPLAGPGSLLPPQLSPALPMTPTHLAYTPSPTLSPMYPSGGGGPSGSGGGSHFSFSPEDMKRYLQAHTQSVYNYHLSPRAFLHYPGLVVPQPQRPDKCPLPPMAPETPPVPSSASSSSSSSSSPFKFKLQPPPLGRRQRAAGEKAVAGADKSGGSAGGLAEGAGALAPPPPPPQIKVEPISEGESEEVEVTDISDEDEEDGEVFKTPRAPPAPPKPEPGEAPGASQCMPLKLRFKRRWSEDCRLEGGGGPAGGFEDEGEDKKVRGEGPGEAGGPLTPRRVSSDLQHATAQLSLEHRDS
# Outline: as §1
# ETV3L = target: T7, ETV3L (Homo sapiens, UniProt Q6ZN32 1-361); details: protein: recombinant; tags: N-terminal GST; dsDNA, one strand shown
# T7 sequence: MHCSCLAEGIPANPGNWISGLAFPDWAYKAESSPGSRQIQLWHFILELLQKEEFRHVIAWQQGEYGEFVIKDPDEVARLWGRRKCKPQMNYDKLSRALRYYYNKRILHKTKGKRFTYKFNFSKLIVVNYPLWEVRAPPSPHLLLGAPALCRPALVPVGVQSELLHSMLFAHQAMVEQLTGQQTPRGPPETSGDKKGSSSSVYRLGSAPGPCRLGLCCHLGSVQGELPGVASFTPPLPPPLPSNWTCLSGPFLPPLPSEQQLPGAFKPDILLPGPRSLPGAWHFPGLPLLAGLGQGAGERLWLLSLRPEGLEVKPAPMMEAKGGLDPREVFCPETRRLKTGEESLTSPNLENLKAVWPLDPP
# Outline: as §1
# ETS2 = target: T8, ETS2 (Homo sapiens, UniProt P15036 1-469); details: protein: recombinant; tags: N-terminal GST; dsDNA, one strand shown
# T8 sequence: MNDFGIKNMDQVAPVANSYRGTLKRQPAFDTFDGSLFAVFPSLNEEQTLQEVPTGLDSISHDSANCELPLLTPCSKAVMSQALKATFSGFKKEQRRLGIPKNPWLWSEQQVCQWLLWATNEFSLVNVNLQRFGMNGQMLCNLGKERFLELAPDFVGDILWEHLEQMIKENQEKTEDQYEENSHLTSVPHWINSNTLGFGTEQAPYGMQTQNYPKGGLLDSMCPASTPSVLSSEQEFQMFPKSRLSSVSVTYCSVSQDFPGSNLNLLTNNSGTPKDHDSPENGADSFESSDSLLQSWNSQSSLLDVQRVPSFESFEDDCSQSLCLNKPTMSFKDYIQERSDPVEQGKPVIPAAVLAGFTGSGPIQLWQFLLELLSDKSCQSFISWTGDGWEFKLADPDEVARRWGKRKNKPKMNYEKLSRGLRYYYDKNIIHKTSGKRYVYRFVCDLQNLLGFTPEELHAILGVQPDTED
# Outline: as §1
# SPDEF = target: T9, SPDEF (Homo sapiens, UniProt O95238 1-335); details: protein: recombinant; tags: N-terminal GST; dsDNA, one strand shown
# T9 sequence: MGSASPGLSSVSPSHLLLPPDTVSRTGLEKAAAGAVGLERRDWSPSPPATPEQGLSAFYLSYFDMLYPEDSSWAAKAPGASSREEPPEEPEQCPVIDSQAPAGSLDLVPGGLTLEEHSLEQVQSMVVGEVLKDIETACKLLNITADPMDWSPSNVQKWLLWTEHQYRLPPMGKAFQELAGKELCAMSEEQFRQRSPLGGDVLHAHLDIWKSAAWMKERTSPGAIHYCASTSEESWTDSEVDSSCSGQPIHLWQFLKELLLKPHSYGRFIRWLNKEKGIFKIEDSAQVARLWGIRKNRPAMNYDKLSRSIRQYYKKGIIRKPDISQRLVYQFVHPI
# Outline: as §1
# ETV7 = target: T10, ETV7 (Homo sapiens, UniProt Q9Y603 1-341); details: protein: recombinant; tags: N-terminal GST; dsDNA, one strand shown
# T10 sequence: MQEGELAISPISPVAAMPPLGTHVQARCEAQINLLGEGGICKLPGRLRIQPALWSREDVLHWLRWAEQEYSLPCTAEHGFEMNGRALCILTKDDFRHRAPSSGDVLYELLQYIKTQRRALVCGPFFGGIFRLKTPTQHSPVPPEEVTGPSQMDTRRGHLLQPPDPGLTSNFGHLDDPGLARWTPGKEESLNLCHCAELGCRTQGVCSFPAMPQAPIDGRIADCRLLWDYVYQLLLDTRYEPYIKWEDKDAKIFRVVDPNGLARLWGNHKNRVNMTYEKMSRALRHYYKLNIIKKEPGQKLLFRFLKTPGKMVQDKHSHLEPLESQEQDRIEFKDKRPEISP
# Outline: as §1
# ELF5 = target: T11, ELF5 (Homo sapiens, UniProt Q9UKW6-2 1-255); details: protein: recombinant; tags: N-terminal GST; dsDNA, one strand shown
# T11 sequence: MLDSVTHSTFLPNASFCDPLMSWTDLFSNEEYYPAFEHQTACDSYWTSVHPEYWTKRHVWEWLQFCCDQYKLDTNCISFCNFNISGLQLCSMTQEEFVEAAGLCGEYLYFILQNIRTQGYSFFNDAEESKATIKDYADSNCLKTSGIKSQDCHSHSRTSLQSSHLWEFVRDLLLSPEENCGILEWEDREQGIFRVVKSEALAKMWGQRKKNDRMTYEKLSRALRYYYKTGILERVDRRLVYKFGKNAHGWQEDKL
# Outline: as §1
# ETV3 = target: T12, ETV3 (Homo sapiens, UniProt P41162-2 1-143); details: protein: recombinant; tags: N-terminal GST; dsDNA, one strand shown
# T12 sequence: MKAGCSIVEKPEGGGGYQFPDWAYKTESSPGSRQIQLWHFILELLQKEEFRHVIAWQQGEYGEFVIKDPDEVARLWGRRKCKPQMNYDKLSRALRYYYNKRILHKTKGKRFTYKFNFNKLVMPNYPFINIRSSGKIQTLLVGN
# Outline: as §1
# ETV6 = ETV6 (Homo sapiens, UniProt P41212 1-452); details: protein: recombinant; tags: N-terminal GST; dsDNA, one strand shown
# Outline: as §1
# ELF4, sequence (Q99607 whole entry): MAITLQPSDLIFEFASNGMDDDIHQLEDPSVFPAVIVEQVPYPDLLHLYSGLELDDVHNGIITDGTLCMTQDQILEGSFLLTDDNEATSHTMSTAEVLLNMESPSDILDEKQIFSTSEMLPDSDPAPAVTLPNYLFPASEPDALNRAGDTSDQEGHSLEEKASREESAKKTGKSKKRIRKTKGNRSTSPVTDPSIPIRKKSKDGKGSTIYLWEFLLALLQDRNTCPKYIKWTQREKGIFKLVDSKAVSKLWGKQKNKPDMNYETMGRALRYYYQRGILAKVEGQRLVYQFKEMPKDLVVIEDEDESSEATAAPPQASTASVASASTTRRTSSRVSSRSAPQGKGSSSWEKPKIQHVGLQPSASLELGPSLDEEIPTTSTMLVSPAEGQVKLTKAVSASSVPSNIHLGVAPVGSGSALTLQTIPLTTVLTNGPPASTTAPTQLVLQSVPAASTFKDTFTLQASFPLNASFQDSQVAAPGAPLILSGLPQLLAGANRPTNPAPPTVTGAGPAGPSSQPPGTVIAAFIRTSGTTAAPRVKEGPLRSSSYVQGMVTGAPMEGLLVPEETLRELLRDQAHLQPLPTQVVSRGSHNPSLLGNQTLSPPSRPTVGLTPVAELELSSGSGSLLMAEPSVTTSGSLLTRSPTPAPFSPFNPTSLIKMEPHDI
# ETV6, sequence (P41212 whole entry): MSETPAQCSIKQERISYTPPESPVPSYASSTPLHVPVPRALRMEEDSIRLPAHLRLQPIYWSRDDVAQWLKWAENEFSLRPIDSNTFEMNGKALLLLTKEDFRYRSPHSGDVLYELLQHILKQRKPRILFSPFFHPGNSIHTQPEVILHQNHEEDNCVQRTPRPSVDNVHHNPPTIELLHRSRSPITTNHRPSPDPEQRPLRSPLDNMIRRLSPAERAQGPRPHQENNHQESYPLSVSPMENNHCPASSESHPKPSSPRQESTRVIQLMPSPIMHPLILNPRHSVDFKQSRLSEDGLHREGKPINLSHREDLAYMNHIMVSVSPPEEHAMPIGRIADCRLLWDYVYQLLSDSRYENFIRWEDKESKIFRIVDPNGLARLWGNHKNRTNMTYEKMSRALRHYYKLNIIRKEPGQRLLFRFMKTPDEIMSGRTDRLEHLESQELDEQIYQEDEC
# ETV5, sequence (P41161 whole entry): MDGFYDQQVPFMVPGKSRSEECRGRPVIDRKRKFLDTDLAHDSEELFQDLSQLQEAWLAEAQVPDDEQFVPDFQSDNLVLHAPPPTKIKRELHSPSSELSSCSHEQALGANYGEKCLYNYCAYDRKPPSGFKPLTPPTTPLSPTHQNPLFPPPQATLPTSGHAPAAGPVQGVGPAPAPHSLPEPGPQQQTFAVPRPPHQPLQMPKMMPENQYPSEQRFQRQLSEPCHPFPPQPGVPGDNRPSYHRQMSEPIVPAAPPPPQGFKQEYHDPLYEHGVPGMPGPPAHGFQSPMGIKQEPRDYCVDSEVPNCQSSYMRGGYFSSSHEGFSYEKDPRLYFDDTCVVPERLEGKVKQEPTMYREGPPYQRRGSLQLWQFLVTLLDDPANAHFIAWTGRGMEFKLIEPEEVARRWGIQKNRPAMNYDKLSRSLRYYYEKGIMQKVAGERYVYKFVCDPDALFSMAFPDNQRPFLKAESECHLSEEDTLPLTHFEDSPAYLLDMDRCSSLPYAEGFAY
# HSF1, sequence (Q00613 whole entry): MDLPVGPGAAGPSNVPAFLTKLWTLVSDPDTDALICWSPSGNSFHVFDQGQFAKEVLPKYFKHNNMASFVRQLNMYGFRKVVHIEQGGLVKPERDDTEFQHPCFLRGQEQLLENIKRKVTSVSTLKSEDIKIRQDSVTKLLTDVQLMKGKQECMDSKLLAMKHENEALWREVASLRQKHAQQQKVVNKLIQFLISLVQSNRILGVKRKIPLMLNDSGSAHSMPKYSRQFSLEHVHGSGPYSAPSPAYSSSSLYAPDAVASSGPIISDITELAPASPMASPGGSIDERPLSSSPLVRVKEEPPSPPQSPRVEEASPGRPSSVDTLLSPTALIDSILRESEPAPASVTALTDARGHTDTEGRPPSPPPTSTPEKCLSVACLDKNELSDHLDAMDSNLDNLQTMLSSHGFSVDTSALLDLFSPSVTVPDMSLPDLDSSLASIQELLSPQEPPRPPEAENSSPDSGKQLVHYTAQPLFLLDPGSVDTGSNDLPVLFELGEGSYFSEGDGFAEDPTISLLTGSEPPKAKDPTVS
# CRX, sequence (O43186 whole entry): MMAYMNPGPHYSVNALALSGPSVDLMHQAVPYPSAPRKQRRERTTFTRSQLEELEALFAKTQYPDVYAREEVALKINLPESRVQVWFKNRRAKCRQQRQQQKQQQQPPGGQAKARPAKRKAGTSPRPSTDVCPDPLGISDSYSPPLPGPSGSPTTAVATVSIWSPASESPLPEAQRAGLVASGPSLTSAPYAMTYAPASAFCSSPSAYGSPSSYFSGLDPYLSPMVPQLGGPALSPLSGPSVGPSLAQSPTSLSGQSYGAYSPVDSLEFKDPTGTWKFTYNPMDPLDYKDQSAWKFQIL
# ETV1, sequence (P50549 whole entry): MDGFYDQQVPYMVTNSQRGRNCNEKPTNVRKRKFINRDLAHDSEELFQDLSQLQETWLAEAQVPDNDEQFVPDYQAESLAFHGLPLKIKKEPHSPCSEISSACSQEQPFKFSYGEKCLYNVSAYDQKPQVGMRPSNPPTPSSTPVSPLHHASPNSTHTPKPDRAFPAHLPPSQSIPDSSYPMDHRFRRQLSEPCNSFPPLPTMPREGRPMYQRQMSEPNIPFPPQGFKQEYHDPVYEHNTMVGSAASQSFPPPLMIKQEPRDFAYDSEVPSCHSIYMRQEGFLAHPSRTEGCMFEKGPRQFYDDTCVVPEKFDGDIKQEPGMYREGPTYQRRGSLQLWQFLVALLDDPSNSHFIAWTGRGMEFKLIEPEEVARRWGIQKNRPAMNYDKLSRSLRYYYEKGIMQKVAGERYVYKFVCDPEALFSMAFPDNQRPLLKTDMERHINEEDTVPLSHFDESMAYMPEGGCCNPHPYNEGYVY
sequence,measurement,setting,value
TTGATG,binding signal,FEV,"1.52 fold enrichment (6-mer frequency, TF over GST control)"
same,binding signal,ETV5,"1.73 fold enrichment (6-mer frequency, TF over GST control)"
same,binding signal,HSF1,"1.43 fold enrichment (6-mer frequency, TF over GST control)"
same,binding signal,SPIC,"1.59 fold enrichment (6-mer frequency, TF over GST control)"
same,binding signal,ELF4,"1.63 fold enrichment (6-mer frequency, TF over GST control)"
same,binding signal,ELK4,"1.52 fold enrichment (6-mer frequency, TF over GST control)"
same,binding signal,ETV2,"1.53 fold enrichment (6-mer frequency, TF over GST control)"
same,binding signal,ELF3,"1.81 fold enrichment (6-mer frequency, TF over GST control)"
same,binding signal,CRX,"1.5 fold enrichment (6-mer frequency, TF over GST control)"
same,binding signal,ETV1,"1.67 fold enrichment (6-mer frequency, TF over GST control)"
same,binding signal,ERF,"1.66 fold enrichment (6-mer frequency, TF over GST control)"
same,binding signal,ETV3L,"1.59 fold enrichment (6-mer frequency, TF over GST control)"
same,binding signal,ETS2,"1.58 fold enrichment (6-mer frequency, TF over GST control)"
same,binding signal,SPDEF,"1.51 fold enrichment (6-mer frequency, TF over GST control)"
same,binding signal,ETV7,"1.45 fold enrichment (6-mer frequency, TF over GST control)"
same,binding signal,ELF5,"1.6 fold enrichment (6-mer frequency, TF over GST control)"
same,binding signal,ETV3,"1.43 fold enrichment (6-mer frequency, TF over GST control)"
same,binding signal,ETV6,"1.57 fold enrichment (6-mer frequency, TF over GST control)"
